Assay outcomes as filed in PubChem BioAssay.
FLuc counter: counter-screen for miR-21 project: firefly luciferase inhibitors or activators. P08659. purified FLuc, Km substrates, luminescence inhibition. Potency, µM (highest dose often 57.5 µM), for inactives: top-dose activity change, negative = inhibition, most hits filed as inhibitors. hit rate 6.9% among 360,000;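 further: plate controls were vehicle for no effect and reference inhibitor for full effect; nearly all actives have a fitted effect of over 55% in size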
Target sequence (P08659 whole entry, looked up): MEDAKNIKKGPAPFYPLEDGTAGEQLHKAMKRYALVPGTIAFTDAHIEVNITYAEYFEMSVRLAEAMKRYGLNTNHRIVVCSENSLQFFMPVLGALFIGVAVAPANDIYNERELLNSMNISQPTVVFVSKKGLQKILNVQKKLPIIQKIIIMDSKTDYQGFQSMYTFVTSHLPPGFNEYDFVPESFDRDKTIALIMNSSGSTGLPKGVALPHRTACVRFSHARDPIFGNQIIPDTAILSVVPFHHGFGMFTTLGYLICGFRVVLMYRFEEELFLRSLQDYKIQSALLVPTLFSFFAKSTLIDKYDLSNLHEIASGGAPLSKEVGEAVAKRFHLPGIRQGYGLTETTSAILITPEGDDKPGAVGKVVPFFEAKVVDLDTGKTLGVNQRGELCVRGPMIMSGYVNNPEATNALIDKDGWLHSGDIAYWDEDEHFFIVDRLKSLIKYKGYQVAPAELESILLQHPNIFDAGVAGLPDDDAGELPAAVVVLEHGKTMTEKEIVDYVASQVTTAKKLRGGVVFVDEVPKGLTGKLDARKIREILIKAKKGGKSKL
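Purified P. pyralis luciferase (10nM final) with 10uM D-luciferin and 10uM ATP (Km levels) in 50mM Tris acetate pH 7.5, 10mM Mg acetate, 0.01% Tween-20, 0.05% BSA; qHTS 6-point titration, ~60 µM downward; luminescence read.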
NPC1 promoter act: NPC1 promoter activation | Huh7 NPC1 promoter luciferase reporter, 24 h | hit rate 2.4% among 320,000 | Potency, µM (top dose mostly 9.22 µM), inactives show at the highest dose activation, usual class: activators | AID 485313; further: % of control where 0% means no effect; nearly all actives have a fitted effect of over 60% in size
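Huh7 cells stably carrying NPC1 promoter–luciferase, plated in Opti-MEM with 10% FBS for 2 h, were exposed to compound in DMSO for 24 h at 37 °C; luciferase reagent was added for 10 min and luminescence read.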
SMN2 splice enh: enhancers of SMN2 splice variant expression; HEK293 SMN2-luciferase splicing reporter, luminescence, 30-36 h; Potency, µM (top dose mostly 46.1 µM), inactives show top-dose activity change, positive = activation, most hits filed as activators; hit rate 2.8% among 210,000; further: % of control where 0% means no effect; nearly all actives have a fitted effect of over 55% in size
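qHTS luciferase splicing reporter: luminescence rises when SMN2 exon 7 is included in transfected HEK293 cells. Compound exposure lasted 30-36 h at 37C, with 4.5 mM final sodium butyrate as control, followed by a ONE-Glo read.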
ELG1 genotoxic: genotoxicity induction in ELG1-luciferase HEK293T cells; HEK293T ELG1-luciferase reporter, luminescence, 16 h; Potency, µM (titrated, usually from 46 µM), inactives show at the highest dose activity change, positive = activation, actives largely listed as activators; hit rate 1.3% among 330,000; AID 504466; further: % of control where 0% means no effect; nearly all actives have a fitted effect of over 60% in size
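Quantitative HTS format in 1536-well plates. HEK293T ELG1-luciferase reporter cells receive test compound and are incubated 16 hr at 37 °C, 5% CO2; ONE-Glo added, 30 min room temperature, then luminescence read.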
ELG1 repair inh: inhibitors of ELG1-dependent DNA repair in HEK293T cells | HEK293T ELG1-luciferase reporter, luminescence, 16 h; DNA damage induced by 5-fluorouridine | hit rate 2.3% among 330,000 | AID 504467 | Potency, µM (titrated, usually from 46.1 µM), without a hit: top-dose activity change, negative = inhibition, actives largely listed as inhibitors; further: on the % scale 0 is the no-effect control and ±100 the full control effect; nearly all actives have a fitted effect of over 55% in size
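Step one: seed 2,000 cells per well. Step two: pin-transfer compound or DMSO alongside 5-fluorouridine. Step three: incubate 16 hr, 37 °C, 5% CO2. Step four: add ONE-Glo, wait 30 min, read luminescence.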
Rab9 promoter act: activates the Rab9 promoter | AID 485297 | Potency, µM (top dose mostly 9.22 µM), for inactives: at the top dose activation, negative = inhibition, actives largely listed as activators | hit rate 2.8% among 320,000 | Huh7 Rab9 promoter-luciferase reporter, luminescence, 24 h; further: % of control where 0% means no effect; nearly all actives have a fitted effect of over 60% in size
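Stable Rab9-luc Huh7, 1500 cells/well, 2 h settle; cmpd in DMSO, 24 h, 37 °C/5% CO2; luciferase reagent 10 min RT; luminescence.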
An asterisk follows results filed as active; u = inconclusive; x = not tested or not shown; [ ] = remark or other dose. Most compounds without a hit are left out; they make up all but 9.3% or so of the library. The call rests on the fitted dose curve; in most records, active means well fitted curve in the direction sought with a large enough effect; inconclusive means small, poorly fitted or top-dose-only effect, or another doubt; inactive means no such curve, though single readings can be large; an effect the other way counts as inactive or inconclusive. Potency means the concentration at half of the fitted maximal effect.

SMILES | FLuc counter | NPC1 promoter act | SMN2 splice enh | ELG1 genotoxic | ELG1 repair inh | Rab9 promoter act
CSCCC(NC(=O)OC(C)(C)C)C(=O)Oc1ccc2c(=O)c(-c3ccc4c(c3)OCCO4)coc2c1 (centres undefined) | 10.7µM* | 1.41µM* | 17.8µM* | u | u | 0.794µM*
COc1ccc(-c2cc(C)nc3c(-c4ccccc4)cnn23)cc1 | 0.675µM* | 0.501µM* | u | 0.651µM* | u | 0.562µM*
Cn1c(=O)c2c(ncn2Cc2cc(-c3ccccc3)no2)n(C)c1=O | -1.6% | -7.8% | x | -5.5% | 18.4µM* | -1.8%
Cn1c(C(=O)OC(C(=O)NC(C)(C)C)c2cccnc2)cc2sccc21 (centres undefined) | -0.1% | -7.3% | x | 0.6% | -3.9% | -0.6%
CCOc1ccc(NC(=S)N(CCc2c(C)[nH]c3ccc(C)cc23)Cc2ccco2)cc1 | 4.1% | 0.6% | 0.0% | -1.5% | 16.4µM* | 1.1%
C[C@]12c3[nH]c4ccccc4c3CCN1C(=O)C(CC(=O)NCCc1ccccn1)C[C@@H]2C(=O)N1CCCCC1 (some centres undefined) | x | x | x | 2.6% | -0.7% | x
CCOc1ccc(Oc2nc(NCC(C)C)nc(OC)n2)nn1 | 0.9% | -0.9% | 22.8% | u | u | -0.7%
CCn1cnc2cc(NCc3cccc(OC)c3O)ccc21 | 12µM* | -0.2% | 12.5% | 18.4µM* | u | -0.7%
CC(C)(CNC(=O)c1cc([N+](=O)[O-])ccc1N1CCC(Cc2ccccc2)CC1)N1CCOCC1 | 1.5% | -3.8% | x | -5.5% | 20.6µM* | -11.6%
C=CCOC(=O)C1=C[C@@H](c2coc3ccccc3c2=O)C[C@@H](OCc2ccc(CO)cc2)O1 | 0.8% | 0.7% | x | -5.3% | -26.2% | -2.2%
COC(=O)c1cc2c(=O)c3ccccc3oc2nc1C | 10.7µM* | 2.24µM* | x | u | u | u
Cn1c2ccccc2c2cc(C(=O)N3CCOCC3)sc21 | -4.3% | -3.0% | 3.7% | -2.4% | -12.4% | 5.0%
CCCC(=O)N1CCN(c2nc3ccc(Cl)cc3s2)CC1 | 12µM* | u | x | u | u | u
O=C1OCCC/C1=C\c1ccc2c(c1)OCO2 | -11.1% | -5.8% | x | -2.8% | 4.3% | 0.9%
COc1ccc(O)c(-c2[nH]ncc2C(=O)c2ccccc2)c1 | 6.6% | -0.4% | -17.8% | -34.6% | 23.1µM* | 3.9%
CC(=O)c1ccc(NC(=O)CSc2nc(N3CCOCC3)nc(N3CCOCC3)n2)cc1 | -16.8% | 27.8% | x | 18.3µM* | u | 24.5%
CCOC(=O)Cc1csc(NC(=O)COc2ccccc2OC)n1 | -3.6% | 3.3% | x | 0.1% | 2.2% | 3.1%
N#Cc1cc(-c2ccccc2)cnc1Sc1ccccc1 | 21.3µM* | 1.3% | 5.5% | 0.2% | u | 5.5%
Cc1ccc(NC(=O)Cc2ccc(-c3ccccc3)cc2)nc1 | -16.2% | -3.0% | x | u | u | 5.0%
CCOC(=O)Cc1c(C)nc2c(-c3ccccc3)cnn2c1C | u | 13.9% | 17.4% | 14.5% | u | 28.0%
CCc1ccc(N2CCn3c2nc2c3c(=O)n(Cc3c(F)cccc3Cl)c(=O)n2C)cc1 | -1.3% | x | x | x | x | x
O=C(Nc1ccc(F)cc1)C(=O)C1C(=O)Nc2ccccc21 (centres undefined) | u | 4.9% | x | 0.6% | u | 16.5%
CCCCC(=O)Nc1cccc(-c2csc(-c3ccccc3)n2)c1 | u | 6.9% | u | -0.8% | -22.9% | -6.4%
CC1CCCCN1C(=O)CSc1nc2ccccc2[nH]1 (centres undefined) | -29.4% | 18.6% | u | 21.0% | u | u
Cc1nn(CC(C)C)c(Cl)c1C(=O)N(C)CC(=O)Nc1c(Cl)cccc1Cl | -2.1% | 0.1% | x | -1.1% | 2.0% | 4.4%
SMILES | FLuc counter | NPC1 promoter act | SMN2 splice enh | ELG1 genotoxic | ELG1 repair inh | Rab9 promoter act
CC(=O)N1CCCc2cc(S(=O)(=O)CCC(=O)N3CCN(c4cccc(C)c4)C(C)C3)ccc21 (centres undefined) | 1.2% | -0.9% | -46.5% | -8.2% | 20.6µM* | 1.7%
CC[C@H]1c2[nH]c3ccccc3c2C[C@@H]2C(=O)N(c3ccc(F)cc3)C(=O)N21 | -4.1% | 8.6% | x | 15.9% | 8.2µM* | -3.4%
Cc1cc(C(=O)NC(C)c2ccccc2)c2cc(F)ccc2n1 (centres undefined) | -1.7% | 0.9% | 28.6% | -4.6% | -0.6% | -1.4%
O=C(CSc1nnc(Cc2ccccc2)o1)N1CCCc2ccccc21 | 2.6% | 1.4% | -10.0% | 0.6% | -11.2% | -0.9%
CCc1cccc(NC(=O)[C@@H]2CCCN2C2=NS(=O)(=O)c3ccccc32)c1 | -1.8% | -2.3% | x | 2.4% | 13.1% | -4.2%
O=C(OC1CCOC1=O)c1ccc(Cl)c(S(=O)(=O)N2CCCCC2)c1 (centres undefined) | 4.6% | -0.5% | 0.5% | -0.2% | 9.4% | 15.1%
COCCNC(=O)c1cccc(Nc2nc3ccccc3n3nnnc23)c1 | -2.1% | x | x | x | x | x
O=C(c1ccc(S(=O)(=O)c2ccccc2Cl)c([N+](=O)[O-])c1)N1CCN(Cc2ccccc2)CC1 | 7.4% | 0.0% | -15.2%[1.84 µM] | -5.1% | 23.1µM* | -0.2%
COc1ccc2c(=O)c(-c3nc(C)cs3)coc2c1 | 0.757µM* | 0.631µM* | 4.47µM* | u | u | 1.26µM*
CCOC(=O)C(C(=O)OCC)C(C(=O)OCC)N1CCOCC1 (centres undefined) | -18.9% | -28.2% | -0.3% | 5.4% | u | -44.3%
CCOc1ccc2oc(C(=O)O)c(C)c2c1 | u | 17.7% | x | 9.2% | u | 21.7%
COc1cccc(/C=C2\Oc3cc(OCC(=O)N4CCCCC4)ccc3C2=O)c1OC | 9.53µM* | -4.9% | x | 1.6% | 2.1% | -7.4%
COc1cccc(-c2nnc3n2N=C(c2cc(OC)ccc2OC)CS3)c1 | -6.9% | 2.7% | 10.5% | -6.4% | 18.4µM* | 0.7%
CC(C)CCNC(=O)CCCOc1cc(=O)n(C)c2ccccc12 | 4.6% | -8.4% | 12.6µM* | u | u | -1.3%
CS(=O)(=O)c1ccc(-c2nnc(NC(=O)C3=COCCO3)o2)cc1 | -10.9% | -0.4% | x | -7.9% | -9.4% | 1.6%
Cc1cc(NC(=O)CSc2nnnn2C2CCCC2)no1 | 1.8% | -1.8% | 16.3% | 1.4% | 8.4% | -0.6%
O=C(Nc1ccc(N2CCCCCC2)cc1)c1ccc[nH]1 | x | 1.12µM* | x | u | u | 0.398µM*
Cc1nc(SCc2nc3ccccc3[nH]2)c2oc3ccccc3c2n1 | u | 0.2% | -7.7% | -10.8% | 18.4µM* | 0.1%
COc1ccccc1-c1noc(-c2cccnc2)n1 | u | 21.8% | 0.6% | 20.6µM* | u | 14.0%
CC(=O)N1N=C(c2cccc(NS(C)(=O)=O)c2)CC1c1cccs1 (centres undefined) | -1.3% | -4.9% | 19.1% | 1.3% | -11.1% | -1.4%
COc1ccc2c(c1)CCc1c(C(=O)Nc3c(C)nn(Cc4ccccc4Cl)c3C)noc1-2 | -4.1% | x | -68.8% | x | x | x
COc1ccc(-n2nc(C(=O)NCC(=O)N3CCN(Cc4ccccc4)CC3)c3ccccc3c2=O)c(OC)c1 | u | -0.1% | x | 0.6% | 5.3% | -0.3%
Cc1cccc(NC(=O)CSc2nsc(SCC(=O)Nc3cccc(C)c3)c2C#N)c1 | 0.6% | 0.5% | 9.8%[1.84 µM] | 2.2% | 8.2µM* | 17.8%
CCOc1cccc(CNc2ccc(O)cc2)c1OCc1ccc(Cl)cc1Cl | 5.0% | -0.7% | -18.7% | -3.2% | u | -8.9%
COc1ccc(O)c(C(=O)/C=C/c2cc3ccccc3o2)c1 | u | -1.9% | x | x | x | -6.8%
